“And” between values parts separate entries of the source, which are not always exact repeats. Equal entries are not always repeated. Screen size: about 4,400 compounds; about 390 (8.9%) showed an effect of 50% or more. The sample as a whole holds a higher share of strong results than the screen did.
These compounds were tested on Trypanosoma brucei (assay: DNDI: Inhibition of Human African Trypanosomiasis, SBRI 427, in vitro at 2 ug.mL-1).
Format: functional

`CCOc1ccc(-c2nc(CN(C)CC#N)co2)cc1` was tested. Which “% inhibition” value did it give?
Its value is 4%.

For `CC1CCCCC1NCc1coc(-c2ccccc2Br)n1` (stereo not drawn), which “% inhibition” value is on record?
The value was 11%.

With `CN(Cc1cccnc1)Cc1coc(-c2cccc(F)c2)n1` as the compound, how does the “% inhibition” value read?
Its value is -1%.

With `C=CCc1ccc(Oc2nc(C)ccc2/C(=N/O)NCc2ccco2)c(OC)c1` as the compound, how does the “% inhibition” value read?
Its value is 63%.

With `Cc1ccccc1CNCc1coc(-c2ccc(O)cc2)n1` as the compound, how does the “% inhibition” value read?
The value was 1%.

`CCC(C)(C)N/C(=N\O)c1ccc(C)nc1Oc1ccc(F)c(F)c1` was tested. Which “% inhibition” value did it give?
Its value is 11%.

`COc1ccc(-c2nc(CNC3CCCC(C)C3C)co2)cc1` (stereo not drawn) was tested. Which “% inhibition” value did it give?
The value was 2%.

Which “% inhibition” value does the source give for `COc1ccc(Oc2cc(/C(=N/O)NCC3CCCO3)ccn2)cc1` (stereo not drawn) here?
Its value is 34%.

For `Cc1ccc(/C(=N/O)N2C(C)C=CC2C)c(Oc2cccc(C(C)C)c2)n1` (stereo not drawn), which “% inhibition” value is on record?
The value was 20%.

Which “% inhibition” value does the source give for `CCN(Cc1coc(-c2cccc(OC)c2)n1)c1cccc2ccccc12` here?
The value was 11%.

How did the “% inhibition” value turn out when `C=CCN1CCN(/C(=N\O)c2ccnc(Oc3ccc(C)c4c3CCC4)c2)CC1` was run?
The value was 22%.

For `Cc1ccc(Oc2nc(C)ccc2/C(=N/O)NCC2CCCCC2)c(C)c1`, which “% inhibition” value is on record?
Its value is 62%.

With `Oc1ccc(-c2nc(CNC3C[C@H]4CC[C@@H]3C4)co2)cc1` (stereo partly drawn) as the compound, how does the “% inhibition” value read?
Its value is 11%.

How did the “% inhibition” value turn out when `COCCN/C(=N\O)c1ccnc(Oc2ccc(SC)cc2)c1` was run?
Its value is -13%.

For `N/C(=N\O)c1ccc(Oc2ccc(Cl)cc2)nc1`, which “% inhibition” value is on record?
Its value is 15%.

With `CCOc1ccc(Oc2cc(/C(=N/O)NC3CCCC3)ccn2)cc1` as the compound, how does the “% inhibition” value read?
The value was 53%.

Which “% inhibition” value does the source give for `Cc1ccc(/C(=N/O)NC2CCc3ccccc32)c(OCc2ccccn2)n1` (stereo not drawn) here?
The value was 5%.

For `CC(C)c1nccn1Cc1coc(-c2ccc(Cl)cc2Cl)n1`, which “% inhibition” value is on record?
Its value is -20%.

Which “% inhibition” value does the source give for `COCC(C)N/C(=N\O)c1cccnc1Oc1ccc(F)cc1` (stereo not drawn) here?
The value was 13%.

`COc1cc(CNCc2coc(-c3ccc(O)cc3)n2)cc(OC)c1` was tested. Which “% inhibition” value did it give?
Its value is 8%.

With `Cc1ccccc1-c1nc(CN2CC(C)CC(C)C2)co1` (stereo not drawn) as the compound, how does the “% inhibition” value read?
The value was 6%.

Which “% inhibition” value does the source give for `CCC(CC)N/C(=N\O)c1cccnc1OCc1ccccc1` here?
Its value is 94%.

`Fc1ccc(-c2nc(CN3CCC(N4CCCCC4)CC3)co2)cc1` was tested. Which “% inhibition” value did it give?
Its value is 4%.

How did the “% inhibition” value turn out when `CC1CC(N/C(=N\O)c2cccnc2Oc2ccc(F)c(Cl)c2)CC(C)(C)C1` (stereo not drawn) was run?
The value was 100%.

For `O/N=C(\NCc1ccccc1)c1ccc(Oc2c(F)c(F)cc(F)c2F)nc1`, which “% inhibition” value is on record?
The value was 30%.

How did the “% inhibition” value turn out when `CCOc1ccc(-c2nc(CN3CCN(c4cccc(Cl)c4)CC3)co2)cc1` was run?
The value was -2%.

Which “% inhibition” value does the source give for `Cc1ccc(/C(=N/O)NCC(C)(C)C)c(Oc2cc(Cl)ccc2Cl)n1` here?
Its value is 100%.

Which “% inhibition” value does the source give for `COc1ccc(CN/C(=N\O)c2cccnc2Oc2ccc3c(c2)CCCC3)cc1` here?
Its value is 8%.

Which “% inhibition” value does the source give for `CC1CN(Cc2coc(-c3ccc(Cl)cc3Cl)n2)CC(C)O1` (stereo not drawn) here?
The value was 14%.

`CCOc1ccccc1CN/C(=N\O)c1ccc(C)nc1Oc1ccc(C)cc1C` was tested. Which “% inhibition” value did it give?
Its value is 99%.

For `COc1ccc(-c2nc(CNCCc3ccc(C)cc3)co2)cc1`, which “% inhibition” value is on record?
Its value is -3%.

`CN(Cc1cccnc1)/C(=N\O)c1ccc(Oc2cc(Cl)ccc2Cl)nc1` was tested. Which “% inhibition” value did it give?
Its value is -14%.

For `O/N=C(\NC1CCCCC1)c1cccnc1OCC(F)(F)F`, which “% inhibition” value is on record?
The value was 71%.

How did the “% inhibition” value turn out when `COc1ccc(CN/C(=N\O)c2cccnc2Oc2c(F)cccc2F)cc1` was run?
The value was -7%.

How did the “% inhibition” value turn out when `O/N=C(\NCC1CCCCC1)c1ccc(Oc2ccc(Cl)cc2)nc1` was run?
The value was 93%.

How did the “% inhibition” value turn out when `COc1ccc(CNCc2coc(-c3cccc4ccccc34)n2)c(OC)c1` was run?
Its value is 57%.

Which “% inhibition” value does the source give for `COc1ccc(-c2nc(CNCc3ccc(OC)cc3OC)co2)cc1` here?
Its value is 4%.

How did the “% inhibition” value turn out when `CSc1ccc(Oc2ncccc2/C(=N/O)NCc2cccnc2)cc1` was run?
The value was 2%.

How did the “% inhibition” value turn out when `COc1ccc(-c2nc(CN3CCC(C)CC3)co2)cc1` was run?
The value was 12%.

Which “% inhibition” value does the source give for `Cc1ccc(/C(=N/O)N2CCCCC2)c(Oc2ccc(-n3ccnc3)cc2)n1` here?
Its value is 12%.

With `Cc1cn(Cc2coc(-c3ccc(C(C)(C)C)cc3)n2)c(C)n1` as the compound, how does the “% inhibition” value read?
Its value is 58%.

`NCCc1cn(Cc2coc(-c3cccs3)n2)c2ccccc12` was tested. Which “% inhibition” value did it give?
Its value is -15%.

Which “% inhibition” value does the source give for `Cc1ccc(/C(=N/O)NC2CCc3ccccc32)c(Oc2cccc(F)c2)n1` (stereo not drawn) here?
The value was 23%.

How did the “% inhibition” value turn out when `Cc1cccc(Oc2ccc(/C(=N/O)NC3CCC(C)CC3)cn2)c1` (stereo not drawn) was run?
The value was 59%.

Which “% inhibition” value does the source give for `O/N=C(/c1ccnc(Oc2cccc3c2CCCC3)c1)N1CCN(c2ccccc2)CC1` here?
The value was 22%.

How did the “% inhibition” value turn out when `O/N=C(\NC1CCc2ccccc21)c1cccnc1Oc1c(F)cccc1F` (stereo not drawn) was run?
The value was 83%.

With `C=CCN(CC=C)Cc1coc(-c2ccc(OC)cc2)n1` as the compound, how does the “% inhibition” value read?
Its value is 1%.

`COCCN(/C(=N\O)c1ccc(C)nc1Oc1cccc(C)c1)C(C)C` was tested. Which “% inhibition” value did it give?
The value was 23%.

`Fc1cccc(-c2nc(CN3CCN(c4cccc(Cl)c4)CC3)co2)c1` was tested. Which “% inhibition” value did it give?
The value was 17%.

Which “% inhibition” value does the source give for `CCc1ccc(Oc2ncccc2/C(=N/O)NCc2cccnc2)cc1` here?
Its value is 3%.

`COc1ccc(-c2nc(CNC[C@@H]3CC[C@H]4C[C@@H]3C4(C)C)co2)cc1` was tested. Which “% inhibition” value did it give?
The value was 97%.

Which “% inhibition” value does the source give for `O/N=C(\NC1CCN(Cc2ccccc2)C1)c1cccnc1Oc1ccccc1Cl` (stereo not drawn) here?
Its value is 2%.

`O/N=C(\NC1CCc2ccccc21)c1cccnc1Oc1ccc(-n2cncn2)cc1` (stereo not drawn) was tested. Which “% inhibition” value did it give?
The value was 31%.

Which “% inhibition” value does the source give for `CSc1ccc(Oc2nc(C)ccc2/C(=N/O)NCc2ccc(C)o2)cc1C` here?
The value was 12%.

With `CCC(C)(C)N/C(=N\O)c1ccc(Oc2cccc3c2OC(C)(C)C3)nc1` as the compound, how does the “% inhibition” value read?
Its value is 11%.

For `CCCc1nccn1Cc1coc(-c2cccc(F)c2)n1`, which “% inhibition” value is on record?
The value was 5%.

`O/N=C(/c1ccc(Oc2ccc(-n3ccnc3)cc2)nc1)N1CC=CC1` was tested. Which “% inhibition” value did it give?
The value was 16%.

For `CCOc1ccccc1-c1nc(CN(C)Cc2ccccc2)co1`, which “% inhibition” value is on record?
Its value is 4%.

For `CC(C)COc1ncccc1/C(=N/O)N(C)Cc1ccco1`, which “% inhibition” value is on record?
The value was 11%.

Which “% inhibition” value does the source give for `Cc1ccc(Oc2ccc(/C(=N/O)NCc3c(F)cccc3F)cn2)c(C)c1` here?
Its value is 16%.

Which “% inhibition” value does the source give for `COC(=O)C1CCN(/C(=N\O)c2cccnc2Oc2ccccc2OC(C)C)CC1` here?
The value was -2%.

With `c1coc(-c2nc(CN3CCN(Cc4ccc5c(c4)OCO5)CC3)co2)c1` as the compound, how does the “% inhibition” value read?
Its value is -2%.

For `Cc1cn(/C(=N\O)c2ccc(Oc3ccc4oc5ccccc5c4c3)nc2)cn1`, which “% inhibition” value is on record?
Its value is 16%.

`COCC(C)NCc1coc(-c2ccc(Cl)cc2Cl)n1` (stereo not drawn) was tested. Which “% inhibition” value did it give?
The value was 2%.

`COc1cc(C)ccc1Oc1nc(C)ccc1/C(=N/O)n1nc(C)cc1C` was tested. Which “% inhibition” value did it give?
The value was -5%.

`CCOc1ccc(-c2nc(CNCc3ccc(C(F)(F)F)cc3)co2)cc1` was tested. Which “% inhibition” value did it give?
Its value is -13%.

`CC1CCN(/C(=N\O)c2ccnc(Oc3ccc(F)c(F)c3)c2)CC1` was tested. Which “% inhibition” value did it give?
Its value is 41%.

Which “% inhibition” value does the source give for `Cc1cc(Oc2ccc(/C(=N/O)N3CC(C)CC(C)C3)cn2)cc(C(C)C)c1` (stereo not drawn) here?
The value was 4%.

Which “% inhibition” value does the source give for `Cc1cccc(Oc2ncccc2/C(=N/O)N2CCC=N2)c1C` here?
The value was 2%.

Which “% inhibition” value does the source give for `COc1cccc(-c2nc(CN(C)Cc3cc(OC)c(OC)c(OC)c3)co2)c1` here?
Its value is -4%.

Which “% inhibition” value does the source give for `CN(/C(=N\O)c1ccnc(Oc2ccc(F)c(F)c2)c1)C1CCCCC1` here?
The value was 35%.

How did the “% inhibition” value turn out when `O/N=C(\NCc1cc(F)ccc1F)c1ccc(Oc2cccc3cccnc23)nc1` was run?
The value was 4%.

How did the “% inhibition” value turn out when `COc1ccc(Oc2nc(C)ccc2/C(=N/O)NCc2cccc(OC)c2)cc1` was run?
Its value is 25%.

For `CC1CCCCN1CCCNCc1coc(-c2cccc3ccccc23)n1` (stereo not drawn), which “% inhibition” value is on record?
The value was 86%.

How did the “% inhibition” value turn out when `COc1ccc(Oc2cc(/C(=N/O)NCC(C)(C)C)ccn2)cc1` was run?
The value was 92%.

How did the “% inhibition” value turn out when `COCCN/C(=N\O)c1ccc(Oc2cc(C)cc(C(C)C)c2)nc1` was run?
Its value is 17%.

With `Cc1ccc(/C(=N/O)NC2CCCC2)c(OCC2CCCCC2)n1` as the compound, how does the “% inhibition” value read?
Its value is 12%.

How did the “% inhibition” value turn out when `CCC(NCc1coc(-c2ccc(C)cc2)n1)c1ccccc1` (stereo not drawn) was run?
The value was -6% and 4%.

For `COc1cc(C)ccc1Oc1ncccc1/C(=N/O)NCc1ccccn1`, which “% inhibition” value is on record?
Its value is -7%.

`CC1CCc2ccccc2N1/C(=N\O)c1ccc(Oc2cccc3c2OC(C)(C)C3)nc1` (stereo not drawn) was tested. Which “% inhibition” value did it give?
Its value is 10%.

With `Cc1cccc(-c2nc(CNCc3ccc(C(C)(C)C)cc3)co2)c1` as the compound, how does the “% inhibition” value read?
The value was -9%.

Which “% inhibition” value does the source give for `CCC(CC)N/C(=N\O)c1cccnc1Oc1ccccc1SC` here?
The value was 99%.

How did the “% inhibition” value turn out when `COc1cc(C)ccc1Oc1nc(C)ccc1/C(=N/O)NCC1CC1` was run?
Its value is 100%.

For `COCCN/C(=N\O)c1cccnc1Oc1cccc(C(F)(F)F)c1`, which “% inhibition” value is on record?
The value was 1%.

Which “% inhibition” value does the source give for `Cc1cccc(Oc2nc(C)ccc2/C(N)=N/O)c1` here?
The value was -4%.

Which “% inhibition” value does the source give for `CC1C=CC(C)N1Cc1coc(-c2ccccc2Cl)n1` (stereo not drawn) here?
Its value is 0%.

How did the “% inhibition” value turn out when `Cc1ccc(-c2nc(CN3CCC(N4CCCC4)CC3)co2)cc1` was run?
Its value is 60%.

For `Cc1ccc(-c2nc(CNC[C@@H]3CC[C@H]4C[C@@H]3C4(C)C)co2)cc1`, which “% inhibition” value is on record?
The value was 99%.

How did the “% inhibition” value turn out when `FC(F)(F)c1ccc(-c2nc(CNCc3ccccc3C(F)(F)F)co2)cc1` was run?
Its value is 0%.

For `CCN(Cc1coc(-c2cccc3ccccc23)n1)c1ccc2c(c1)OCO2`, which “% inhibition” value is on record?
The value was 29%.

How did the “% inhibition” value turn out when `CC1CCCC(NCc2coc(-c3cccc4ccccc34)n2)C1C` (stereo not drawn) was run?
The value was 71%.

How did the “% inhibition” value turn out when `CCc1ccc(Oc2ccc(/C(=N/O)NCC3CC3)cn2)cc1` was run?
Its value is 99%.

For `Cc1ccc(-c2nc(CNC[C@@H]3CCCO3)co2)cc1`, which “% inhibition” value is on record?
The value was 12%.

For `Brc1ccccc1-c1nc(CNCCC2=CCCCC2)co1`, which “% inhibition” value is on record?
The value was -2%.

`C(=C\c1ccccc1)/CN1CCN(Cc2coc(-c3cccc4ccccc34)n2)CC1` was tested. Which “% inhibition” value did it give?
The value was 19%.

How did the “% inhibition” value turn out when `CSc1ccc(Oc2nc(C)ccc2/C(=N/O)NCc2ccco2)cc1` was run?
The value was -3%.

How did the “% inhibition” value turn out when `N#CCCN(Cc1ccccc1)Cc1coc(-c2ccc(F)cc2)n1` was run?
Its value is -7%.

`COc1cccc(CNCc2coc(-c3ccc(Cl)cc3Cl)n2)c1OC` was tested. Which “% inhibition” value did it give?
The value was 6%.

Reference: ChEMBL document CHEMBL1857833, “Screening and optimization of specific chemical series against human African Trypanosomiasis (HAT)”
